High-throughput results from PubChem BioAssay.
An excerpt weighted towards active compounds, which were near 1.8% of everything screened.
NadD inh: blocks S. aureus nicotinate mononucleotide adenylyltransferase. purified NadD enzyme, colorimetric absorbance read-out. inhibition, % at 20 µM. 360,000 tested, 0.78% active. AID 602399; in the data active means inhibition above about 26%
PHOSPHO1 block: inhibitors of human PHOSPHO1 phosphatase; 290,000 tested, 1.1% active; recombinant PHOSPHO1, absorbance phosphatase assay; Q8TCT1; AID 1565; inhibition, % at 13.3 µM; in the data active means inhibition above about 60%
p-CIP stab down: compounds decreasing mouse p/CIP protein stability; decrease of EGFP signal, % at 10 µM; Q05BA5; F442A p/CIP-EGFP cells, EGFP fluorescence, 16 h; 290,000 tested, 0.01% active;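 active means EGFP signal decrease of at least 30% at 10 µM or well 3 SD below plate mean, unless failing retest; inactive means the rest, including hits failing retest or dose response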
Target sequence (Q05BA5 1-1403): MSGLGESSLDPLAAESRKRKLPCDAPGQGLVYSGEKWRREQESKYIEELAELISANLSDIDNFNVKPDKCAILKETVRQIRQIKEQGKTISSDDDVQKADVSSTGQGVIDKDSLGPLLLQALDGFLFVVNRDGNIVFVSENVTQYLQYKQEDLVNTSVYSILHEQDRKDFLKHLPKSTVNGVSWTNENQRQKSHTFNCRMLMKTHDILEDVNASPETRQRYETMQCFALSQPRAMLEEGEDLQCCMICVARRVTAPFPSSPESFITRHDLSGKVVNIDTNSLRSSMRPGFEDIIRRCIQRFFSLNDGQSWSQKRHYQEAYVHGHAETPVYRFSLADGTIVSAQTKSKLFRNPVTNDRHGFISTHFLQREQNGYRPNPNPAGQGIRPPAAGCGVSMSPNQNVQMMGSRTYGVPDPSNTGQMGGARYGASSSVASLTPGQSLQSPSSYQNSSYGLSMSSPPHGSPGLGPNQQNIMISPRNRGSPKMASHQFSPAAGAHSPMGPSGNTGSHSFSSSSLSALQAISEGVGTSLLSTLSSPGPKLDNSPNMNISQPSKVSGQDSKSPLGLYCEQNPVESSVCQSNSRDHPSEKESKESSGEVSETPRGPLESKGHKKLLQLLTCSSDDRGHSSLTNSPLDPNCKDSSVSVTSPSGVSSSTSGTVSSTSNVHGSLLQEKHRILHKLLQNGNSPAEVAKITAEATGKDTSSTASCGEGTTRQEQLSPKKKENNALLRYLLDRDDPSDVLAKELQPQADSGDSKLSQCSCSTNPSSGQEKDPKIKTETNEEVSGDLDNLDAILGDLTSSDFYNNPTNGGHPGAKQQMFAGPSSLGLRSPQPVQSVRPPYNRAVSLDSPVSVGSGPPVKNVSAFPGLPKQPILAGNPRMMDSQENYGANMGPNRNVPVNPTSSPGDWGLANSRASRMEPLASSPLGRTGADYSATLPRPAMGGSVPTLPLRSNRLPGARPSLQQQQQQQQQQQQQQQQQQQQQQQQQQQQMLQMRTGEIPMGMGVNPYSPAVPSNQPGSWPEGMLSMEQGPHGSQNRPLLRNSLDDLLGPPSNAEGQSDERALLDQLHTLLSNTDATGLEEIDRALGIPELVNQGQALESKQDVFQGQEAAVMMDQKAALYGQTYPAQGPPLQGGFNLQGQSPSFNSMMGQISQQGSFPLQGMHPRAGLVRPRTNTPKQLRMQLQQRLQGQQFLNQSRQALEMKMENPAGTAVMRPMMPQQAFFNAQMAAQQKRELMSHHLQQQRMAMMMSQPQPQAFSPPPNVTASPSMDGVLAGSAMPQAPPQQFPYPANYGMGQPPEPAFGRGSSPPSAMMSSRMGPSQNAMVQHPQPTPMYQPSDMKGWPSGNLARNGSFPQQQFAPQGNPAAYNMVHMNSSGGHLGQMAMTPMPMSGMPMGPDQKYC
UBC9 SUMO inh: SUMOylation inhibition | inhibition, % at 35 µM | 290,000 tested, 0.36% active | HTRF SUMOylation assay, SAE1/SAE2 + UBC9, in vitro | AID 2006 | P63279; in the data active means inhibition above about 50%, passing the limit was not always enough
NadD inh conf: NadD (S. aureus) inhibition, single concentration confirmation; shares compounds with NadD inh; inhibition, % at 20 µM; purified S. aureus NadD, colorimetric enzyme assay; 2,000 tested, 13% active; in the data active means inhibition mostly above about 42%, no sharp cut-off; inactive means mostly below about 42%
Active calls of the source: *.

How did Cc1ccc(-c2csc(C(O)c3cccc(Cl)c3)n2)cc1C (centres undefined) do in these assays?
NadD inh: -6

How did COc1ccc(N2C(=O)/C(=C\c3ccco3)N=C2SCC(=O)NC(C)(C)C)cc1Cl do in these assays?
NadD inh: 31*; PHOSPHO1 block: -1; p-CIP stab down: -3; UBC9 SUMO inh: 4; NadD inh conf: 12

How did O=C(N[C@@H]1C/C=C\C[C@H](CC(=O)N(CCO)Cc2ccccc2)C(=O)N[C@@H](Cc2c[nH]c3ccccc23)COC1=O)OCC1c2ccccc2-c2ccccc21 do in these assays?
NadD inh: 34*; NadD inh conf: 23

How did COc1cc(/C=N/NC(=O)COc2c(C)cc([N+](=O)[O-])cc2C)ccc1OC(=O)c1ccccc1Br do in these assays?
NadD inh: 33*; PHOSPHO1 block: 1; p-CIP stab down: 0; UBC9 SUMO inh: -9; NadD inh conf: -3

Results for CC(C)(O)c1ccccc1CC[C@@H](SCC1(CC(=O)O)CC1)c1cccc(/C=C/c2ccc3ccc(Cl)cc3n2)c1 ?
NadD inh: 51*; NadD inh conf: 56*

Results for COc1cccc(NC(=O)CSc2nnc(-c3ccco3)c(-c3ccco3)n2)c1 ?
NadD inh: 6; PHOSPHO1 block: 10; p-CIP stab down: -4; UBC9 SUMO inh: 40

How did COc1ccc(/C=C/C(=O)NC(=S)Nc2ccc(S(=O)(=O)N=C(N)N)cc2)cc1OC do in these assays?
NadD inh: 30*; PHOSPHO1 block: 59; p-CIP stab down: -5; UBC9 SUMO inh: 13; NadD inh conf: -3

How did CCCCNC(=O)Nc1nc(SCC(=O)OCC)n[nH]1 do in these assays?
NadD inh: 3; PHOSPHO1 block: 30; p-CIP stab down: 7; UBC9 SUMO inh: 1

How did CN(C)C(CNC(=O)c1cc(-c2ccco2)nc2ccccc12)c1ccccc1 (centres undefined) do in these assays?
NadD inh: 59*; NadD inh conf: 59*

Results for Cc1ccc2nc(NNC(=O)c3ccc(S(=O)(=O)N4CCc5ccccc5C4)cc3)sc2c1 ?
NadD inh: 59*; PHOSPHO1 block: -6; p-CIP stab down: 5; UBC9 SUMO inh: -5; NadD inh conf: 56*

What do the screens show for `Cc1ccc(-n2nc3c(c2NC(=O)/C=C\c2ccc4c(c2)OCO4)CSC3)c(C)c1`?
NadD inh: 31*; PHOSPHO1 block: 6; p-CIP stab down: -4; UBC9 SUMO inh: 6; NadD inh conf: 57*

What do the screens show for `COc1cc2nc(N3CCNCC3)nc(N)c2cc1OC`?
NadD inh: 34*; PHOSPHO1 block: 41; p-CIP stab down: -6; UBC9 SUMO inh: 9; NadD inh conf: 19

How did Cc1ccc(S(=O)(=O)c2nnn3c2nc(N2CCN(c4ccccn4)CC2)c2ccccc23)cc1C do in these assays?
NadD inh: 40*; PHOSPHO1 block: 22; p-CIP stab down: -3; UBC9 SUMO inh: 0; NadD inh conf: 12

How did Cc1cccc(CNC(=O)c2sc(=O)n(Cc3c(C)cccc3C)c2C)c1 do in these assays?
NadD inh: 1

What do the screens show for `COc1ccc(OCc2nc(N)nc(Nc3ccccc3)n2)cc1`?
NadD inh: 0; PHOSPHO1 block: 25; p-CIP stab down: -3; UBC9 SUMO inh: 26

What do the screens show for `O=C(CCc1nc(-c2ccccc2F)no1)Nc1cccnc1`?
NadD inh: 66*; PHOSPHO1 block: 33; p-CIP stab down: 6; UBC9 SUMO inh: -3; NadD inh conf: -4

How did Cc1cccc(C)c1NC(=O)CNC(=O)C(Cc1ccccc1)NC(=O)c1ccccc1 (centres undefined) do in these assays?
NadD inh: -1; PHOSPHO1 block: 23; p-CIP stab down: -4; UBC9 SUMO inh: -1

Results for COc1ccc(-c2csc(NC(=S)NC(=O)c3cccs3)n2)cc1Br ?
NadD inh: 25*; PHOSPHO1 block: 25; p-CIP stab down: -16; UBC9 SUMO inh: 30; NadD inh conf: 3

Results for O=C1NC(=S)S/C1=C\c1ccc(SCc2ccccc2)o1 ?
NadD inh: 9; PHOSPHO1 block: -2; p-CIP stab down: -2; UBC9 SUMO inh: 38

What do the screens show for `CCCCN(CCCC)Cc1cc(=O)oc2ccc3ccccc3c12`?
NadD inh: 11

Results for O=C(CSc1nnc2scc(-c3ccccc3)n12)N1CCN(Cc2ccccc2)CC1 ?
NadD inh: 4; PHOSPHO1 block: -24; p-CIP stab down: -9; UBC9 SUMO inh: 0

What do the screens show for `COc1ccc(NS(=O)(=O)c2ccc(C(=O)N3CCC(C)CC3)cc2)cc1`?
NadD inh: 1

What do the screens show for `CC(=O)C(=Cc1cccc(C#N)c1)C(=O)c1ccccc1`?
NadD inh: 7

How did CCCCC(=O)NNC(=S)NC(=O)c1ccc(C)cc1 do in these assays?
NadD inh: 2; PHOSPHO1 block: 28; p-CIP stab down: -6; UBC9 SUMO inh: -24

What do the screens show for `CC(C)(C)N(Cc1ccccc1)C(=O)COC(=O)C1CC(=O)N(Cc2ccccc2)C1` (centres undefined)?
NadD inh: -4

How did O=C(Cc1ccccc1)Nc1ncnc2c1C(c1ccccc1)c1c(ccc3ccccc13)O2 (centres undefined) do in these assays?
NadD inh: 32*; NadD inh conf: 31

How did CN(Cc1ccc(OC(F)F)cc1)C(=O)c1cccc(S(=O)(=O)N2CCN(c3ccccc3)CC2)c1 do in these assays?
NadD inh: 3

Results for CC(=O)OCCNc1cc(SCc2ccco2)c2nonc2c1[N+](=O)[O-] ?
NadD inh: 13; PHOSPHO1 block: 3; p-CIP stab down: 1; UBC9 SUMO inh: 93

What do the screens show for `O=C(c1ccoc1)N1CCN(c2cc(-c3cccc(F)c3)nc3cc(-c4cccc(Cl)c4)nn23)CC1`?
NadD inh: 45*; NadD inh conf: 6
